Assay outcomes: PubChem BioAssay, National Center for Advancing Translational Sciences (NCATS)
Sampled rows, rich in hits. Any-hit rate of the full collection: about 18%.
HepG2 viability: qHTS for Inhibitors of TGF-b: Cytotox Counterscreen. actives 0.76% (n = 410,000). Potency, µM (titrated, usually from 46.1 µM), usual class: cytotoxic. HepG2 CAGA-GFP viability, ATP luminescence, 18 h
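HepG2 CAGA-GFP cells (1000/well, DMEM with 1% FBS) received compound, then TGF-beta at 500 pg/mL final, and were incubated 18 hours at 37 degrees C. Viability was read by CellTiter-Glo luminescence. Media-only wells were set as complete cell-killing and DMSO as no toxicity.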
TDP1 cell noCPT: qHTS for Inhibitors of human tyrosyl-DNA phosphodiesterase 1 (TDP1): qHTS in cells in absence of CPT. DT40 Tdp1-/- hTDP1 cells, no CPT, ATP luminescence, 48 h. Potency, µM (series often up to 46.2 µM), hits mostly inhibitors. actives 15% (n = 420,000); also: nearly all actives have a fitted effect of over 55% in size
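Camptothecin absent (DMSO only). Human TDP1-complemented DT40 knockout cells, 400 cells/well, 37 °C for minimum 48 hr; ATP measured via CellTiter-Glo, 30 min dark incubation, luminescence.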
IL1B secr inh: qHTS for Inhibitors of Inflammasome Signaling: IL-1-beta AlphaLISA Primary Screen | THP-1 LPS/ATP IL-1B secretion, AlphaLISA, 16 h; hits give low values | activity change, % at 57.5 µM | actives 4.7% (n = 360,000) | AID 743279, 2014; in the data active = activity change below about -50%; inconclusive = mostly about -30% to -49%
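Secreted IL-1B measured by AlphaLISA bead assay after 16 h compound exposure of THP-1 cells; compounds (final up to 57.5 uM) added 1 h before LPS (250 ng/mL) and ATP (1.25 mM) stimulation; lower signal means less secretion.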
TDP1 cell CPT: qHTS for Inhibitors of human tyrosyl-DNA phosphodiesterase 1 (TDP1): qHTS in cells in presence of CPT; chicken DT40 Tdp1-/-;hTDP1 cells + 20 nM CPT, ATP luminescence, 48 h; Potency, µM (doses to about 46.2 µM), usual class: inhibitors; actives 12% (n = 420,000); AID 686979, 2013; also: nearly all actives have a fitted effect of over 55% in size
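Cell growth measured by CellTiter-Glo luminescence after a minimum 48 h, 37 C compound exposure with 20 nM CPT in Tdp1-knockout DT40 cells stably expressing hTDP1, seeded 400/well; qHTS titration format.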
TDP1 block: qHTS Assay for Inhibitors of Tyrosyl-DNA Phosphodiesterase (TDP1) | Potency, µM (doses to about 130 µM), hits mostly inhibitors | recombinant TDP1, AlphaScreen DNA substrate cleavage | actives 0.28% (n = 350,000) | AID 485290, 2010; also: nearly all actives have a fitted effect of over 40% in size
Target sequence (Q9NUW8 whole entry, looked up): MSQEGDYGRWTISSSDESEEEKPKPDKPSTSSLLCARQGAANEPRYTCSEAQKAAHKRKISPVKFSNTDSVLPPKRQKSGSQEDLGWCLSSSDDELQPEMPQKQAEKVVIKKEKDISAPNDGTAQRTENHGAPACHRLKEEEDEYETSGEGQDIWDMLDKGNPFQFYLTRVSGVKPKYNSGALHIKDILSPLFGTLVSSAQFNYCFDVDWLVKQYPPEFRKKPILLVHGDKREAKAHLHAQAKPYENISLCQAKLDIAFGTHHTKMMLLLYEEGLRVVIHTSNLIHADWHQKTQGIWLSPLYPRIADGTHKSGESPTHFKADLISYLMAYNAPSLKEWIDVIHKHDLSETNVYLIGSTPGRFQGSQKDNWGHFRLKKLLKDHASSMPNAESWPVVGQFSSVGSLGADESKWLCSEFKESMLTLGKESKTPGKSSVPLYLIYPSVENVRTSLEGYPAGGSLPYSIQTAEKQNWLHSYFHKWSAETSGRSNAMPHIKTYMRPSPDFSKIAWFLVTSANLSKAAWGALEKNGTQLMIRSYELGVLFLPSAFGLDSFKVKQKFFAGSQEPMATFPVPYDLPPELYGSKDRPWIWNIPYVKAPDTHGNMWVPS
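Compounds were preincubated with Tdp1 (1 nM final) for 15 min at room temperature before substrate (15 nM final) started a 5 min reaction; beads (10 ug/ml final) were then added for 10 min before AlphaScreen detection.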
TGFb SMAD3 inh: qHTS for Inhibitors of TGF-b; HepG2 CAGA-GFP TGF-b/SMAD3 reporter, GFP fluorescence, 18 h; TGF-beta stimulated, 500 pg/mL final; Potency, µM (series often up to 46.1 µM), most hits filed as inhibitors; actives 1.2% (n = 410,000); AID 588855, 2011; also: nearly all actives have a fitted effect of over 65% in size
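Cell-based qHTS in HEPG2 carrying a CAGA-GFP Smad reporter; compounds added before 500 pg/mL final TGF-beta, 18 h incubation at 37 degrees C, GFP fluorescence quantified per cell by imaging cytometry.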
A number is an active result; i = inactive; ? = inconclusive; nt = no result given; ! = a repeat was not active; [ ] = remark or other dose. Unless noted, calls follow the shape of the dose curve; as a rule, active = well fitted curve in the direction sought with a large enough effect; inconclusive = small, poorly fitted or top-dose-only effect, or another doubt; inactive = no such curve, though single readings can be large; an effect the other way counts as inactive or inconclusive.

SMILES	HepG2 viability	TDP1 cell noCPT	IL1B secr inh	TDP1 cell CPT	TDP1 block	TGFb SMAD3 inh
CN(C)CCNC(=O)c1cccc(-c2cnc3c(NC=O)cc(-c4ccccc4F)cn23)c1	i	21µM	i	?	nt	?
O=C(Cn1nc2ccccc2n1)N/N=C/c1cc([N+](=O)[O-])ccc1O	i	?	i	?	i	i
Nc1ccc(C(=O)N2CCCC2)cc1	i	i	i	i	i	i
O=C1NC(=S)SC1=Cc1cc(Br)ccc1O	i	i	?	29.1µM	nt	i
CCCC(=O)N1CCCC(c2nc(-c3cccc(OC)c3)no2)C1 (stereo not given)	i	?	i	?	i	i
COCc1oc2ccc(NS(=O)(=O)c3ccc(C)cc3)cc2c1C(=O)OC	i	2.3µM	nt	3.7µM	nt	i
O=C(CSc1nc(-c2ccc(F)cc2)[nH]c1-c1ccc(F)cc1)Nc1ccc2c(c1)OCO2	i	23µM	nt	16µM	i	7.1µM
CCc1cccc(NC(=O)c2c(C)oc3ncnc(N4CCCCC4)c23)c1	i	9.2µM	nt	13µM	i	?
O=c1c2ccccc2[nH]c2ccc(O)cc12	i	i	-71	i	40µM	i
COc1ccc(CN(C)C(=O)CNC(=O)Cc2cccc3ccccc23)c(OC)c1OC	i	i	i	?	i	i
COc1ccc(S(=O)(=O)NCCc2sc(-c3cccnc3)nc2C)cc1OC	i	nt	nt	nt	i	i
c1ccc(Nc2ccccc2)cc1	i	i	i	i	i	i
CC[C@H](C)[C@H](NC(=O)[C@H](CC(=O)O)NC(=O)[C@H](CC(C)C)NC(=O)[C@H](Cc1cnc[nH]1)NC(=O)[C@H](C)NC(=O)[C@H](Cc1ccccc1)NC(=O)[C@H](Cc1ccc(O)cc1)NC(=O)[C@@H](NC(=O)[C@H](C)NC(=O)[C@H](CCC(=O)O)NC(=O)[C@H](CCC(=O)O)NC(=O)[C@H](CC(=O)O)NC(=O)CCC(=O)O)C(C)C)C(=O)N[C@H](C(=O)N[C@@H](Cc1c[nH]c2ccccc12)C(=O)O)[C@@H](C)CC	nt	nt	nt	nt	i	nt
COc1cccc(NC(=O)CSC2=Nc3ccccc3C3=NC(CCC(=O)NCc4ccco4)C(=O)N23)c1 (stereo not given)	i	?	nt	?	i	i
CC(C)C(NC(=O)c1ccccc1)C(=O)OCC(=O)N1CCCC1 (stereo not given)	i	i	i	i	i	i
COc1ccc(C)c2sc(NC(=O)CCS(=O)(=O)c3ccccc3)nc12	i	16.4µM	-90.4	23.1µM	i	?
O=C(Nc1ccccc1)c1sc2cc(C(F)(F)F)cnc2c1-c1cccs1	i	12µM	i	13µM	i	i
CCN(C(=O)CSc1nc(N)cc(N)n1)C1CCS(=O)(=O)C1 (stereo not given)	i	i	i	i	i	i
Cc1ccc(NC(=O)CSc2nc3ccc(Nc4nc(N5CCOCC5)nc(N5CCOCC5)n4)cc3s2)cc1	i	18µM	i	?	i	i
O=C(NCc1ccco1)C(c1cccs1)N(C(=O)C1COc2ccccc2O1)c1cccc(O)c1 (stereo not given)	i	13µM	i	23µM	i	?
Cc1ccc(Cc2nnc(SCC(=O)Nc3ccccc3Cl)[nH]c2=O)cc1	i	?	i	i	i[0.505 µM]	i
CN1CCc2c(c3ccccc3n2C)C1	i	i	?	i	i	i
O=C1C2C3C=CC(C3)C2C(=O)N1c1cccnc1 (stereo not given)	i	i	i	i	i	i
COc1cc2c(cc1OC)-c1cc3ccc(OC)c(OC)c3c[n+]1CC2	i	5.2µM	i	5.2µM	i	i
CCn1c(CN2CCCCC2)nc2cc(NC(=O)COc3ccccc3C(C)(C)C)ccc21	i	i	nt	i	i	i
SMILES	HepG2 viability	TDP1 cell noCPT	IL1B secr inh	TDP1 cell CPT	TDP1 block	TGFb SMAD3 inh
Cc1ccc(C)c(Cn2c(=O)n(CCCC(=O)NCc3ccco3)c(=O)c3sccc32)c1	i	12µM	i	23µM	i	i
Cc1ccc(C)c(NCC(=O)c2ccc(Cl)cc2)c1	i	?	i	?	i	i
Cc1ccc(-c2nc3cc(C)c(Br)c(C)n3c2Cc2ccccc2)cc1	i	7.3µM	i	2.3µM	nt	i
Cc1nc2c(C(=O)NCCc3ccc(Cl)cc3)cnn2c(C)c1Cc1ccc(F)cc1	i	?	nt	16µM	i	7.1µM
CCOc1ccccc1NC(=O)CCCc1nc(-c2ccccc2Cl)no1	i	?	nt	13µM	i	i
O=C(O)CCCCCN1C(=O)/C(=C\c2cn(-c3ccccc3)nc2-c2cccs2)SC1=S	i	i	i	?	nt	i
O=C(NNc1c2ccccc2nc2ccccc12)c1ccccc1Cl	i	?	i	i	nt	i
CCCC1CCC(c2ccc(C(=O)NN)cc2)CC1 (stereo not given)	i	29µM	i	29µM	i	i
C[C@H](O)[C@@H]1CN2CCc3c([nH]c4ccccc34)[C@@H]2C[C@@H]1N(C)C(=O)OCc1ccccc1	i	?	i	?	nt	?
COc1ccc(-c2cc(C(=O)N3CC(C)CC(C)C3)c3ccccc3n2)cc1OC (stereo not given)	i	?	i	?	i[0.505 µM]	i
Cc1ccc(NC(=O)CSc2nnc(NC(=O)NC3CCCCC3)s2)cc1	i	?	nt	i	i	i
CCOC(=O)c1cc(-c2ccccc2)n(CC(=O)N(C)c2ccc(OC)cc2)c1C	i	23µM	nt	?	i	?
C/C(=N\NC(=O)c1cccc(F)c1)c1ccc(Br)s1	i	7.1µM	i	5.6µM	i	i
CCC(=O)Oc1ccc(C(=O)Nc2ccc3c(c2)OCO3)cc1	i	20.6µM	-58.3	?	i	?
O=C(CCS(=O)(=O)c1ccc(Cl)cc1)Nc1nnc(-c2ccco2)o1	i	?	-81	9.2µM	nt	i
NNC(=O)C1CC(O)CN1S(=O)(=O)c1ccc2ccccc2c1 (stereo not given)	i	i	i	i	i	i
CC1CCN(S(=O)(=O)c2cccc(C(=O)NNC(=O)c3ccco3)c2)CC1	i	i	i	i	i	i
C[C@]12CC[C@@H]3c4ccc(OC(=O)c5ccccc5)cc4CC[C@H]3[C@@H]1CC[C@@H]2O	i	13µM!	i	14.6µM!	i	i
CC1Oc2cc3oc4c(O)c5c(cc4c(=O)c3c(O)c2C1(C)C)C=CC(C)(C)O5 (stereo not given)	i	21µM	i	?	nt	?
COc1cccc(CNC(=O)c2cccc(-n3c(C)nc4cccnc43)c2)c1OC	i	?	nt	?	i	i
COC1C[C@@H](O[C@@H]2C(C)C(=O)OC(C)C(C)[C@H](OC(C)=O)C(C)C(=O)[C@@]3(CO3)CC(C)C(OC3OC(C)CC(N(C)C)[C@H]3OC(C)=O)C2C)OC(C)[C@@H]1OC(C)=O (stereo not given in full)	nt	i	nt	i	i	nt
